Reference: PubChem BioAssay (EPA / NIEHS)
Where a structure was tested more than once in an assay, its records may differ in their call. Calls of active or inactive are those of the source. The calls were made as follows: active = hit-call score of the fitted dose curve at least 0.9, where 1 is the maximum; inactive = score below 0.9.

How the values were obtained:
[1] = read-out: Macrophage colony-stimulating factor (MCSF), CSF1 (gene 1435); test: BSK_hDFCGF_MCSF: BioMAP Diversity Plus: hDFCGF Assay for Macrophage colony-stimulating factor (MCSF) Biomarker Activity (AID 2283060); conditions: primary human foreskin fibroblasts; actives raise or lower the signal
Outline: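 Human foreskin fibroblast primary cultures; M-CSF measured by ELISA 24 hours after chemical dosing. Bidirectional fitting relative to DMSO, with overt cytotoxicity tracked by parallel SRB total-protein staining (0.1% SRB, 10% TCA fixation, 560 nm).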

[2] = BSK_hDFCGF_SRB: Viability Assessment in the BioMAP Diversity Plus: hDFCGF Assay (AID 2283061); conditions: primary human foreskin fibroblasts;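 also: cells exposed to compound for 24 h before the read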
Outline: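 Human foreskin fibroblasts in 96-well plates were treated 24 h. Total protein was measured by 0.1% SRB staining after 10% TCA fixation, read at 560 nm. Data were fitted bidirectionally against DMSO.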

[3] = read-out: TIMP metallopeptidase inhibitor 1 (TIMP1), TIMP1 (gene 7076); test: BSK_hDFCGF_TIMP1: BioMAP Diversity Plus: hDFCGF Assay for TIMP metallopeptidase inhibitor 1 (TIMP1) Biomarker Activity (AID 2283062); conditions: primary human foreskin fibroblasts; actives raise or lower the signal
Outline: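 Human foreskin fibroblast primary cultures dosed for 24 h; secreted/surface TIMP-1 quantified by ELISA. Bidirectional curve fitting against DMSO baseline; cytotoxicity tracked in parallel cultures by SRB total-protein staining.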

[4] = read-out: Matrix Metallopeptidase 1 (MMP1), MMP1 (gene 4312); test: BSK_hDFCGF_MMP1: BioMAP Diversity Plus: hDFCGF Assay for Matrix Metallopeptidase 1 (MMP1) Biomarker Activity (AID 2283064); conditions: primary human foreskin fibroblasts; actives raise or lower the signal
Outline: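 ELISA read-out of MMP1 from human foreskin fibroblasts (primary skin cells), 24 h post-dose. Gain or loss of signal was fitted bidirectionally versus DMSO negative control; cytotoxicity was checked by SRB in parallel cultures.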

[5] = read-out: Vascular cell adhesion molecule 1 (VCAM1), VCAM1 (gene 7412); test: BSK_hDFCGF_VCAM1: BioMAP Diversity Plus: hDFCGF Assay for Vascular cell adhesion molecule 1 (VCAM1) Biomarker Activity (AID 2283065); conditions: primary human foreskin fibroblasts; actives raise or lower the signal;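 as to AC50: VCAM-1 protein level quantified by ELISA after 24 h chemical exposure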
Outline: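 Human foreskin fibroblast primary cells dosed with chemical, VCAM-1 measured by ELISA at 24 h. Bidirectional curve fitting relative to DMSO as negative control/baseline.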

[6] = read-out: Plasminogen activator inhibitor-1 (PAI1), SERPINE1 (gene 5054); test: BSK_hDFCGF_PAI1: BioMAP Diversity Plus: hDFCGF Assay for Plasminogen activator inhibitor-1 (PAI1) Biomarker Activity (AID 2283066); conditions: primary human foreskin fibroblasts; actives raise or lower the signal
Outline: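 ELISA readout of PAI-1 from primary human skin fibroblast cultures, 24 h after compound addition. Gain or loss of signal was fitted bidirectionally against DMSO baseline.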

[7] = read-out: Intercellular Adhesion Molecule 1 (ICAM1), ICAM1 (gene 3383); test: BSK_KF3CT_ICAM1: BioMAP Diversity Plus: KF3CT Assay for Intercellular Adhesion Molecule 1 (ICAM1) Biomarker Activity (AID 2283067); conditions: primary human keratinocytes with fibroblasts; actives raise or lower the signal
Outline: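 Human keratinocyte–foreskin fibroblast co-culture was treated for 24 h. Cell-surface ICAM-1 was quantified by ELISA, fitted bidirectionally relative to DMSO. Cytotoxicity was checked in parallel cultures by SRB total-protein staining.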

[8] = read-out: Interferon-gamma inducible Protein 10 (IP10), CXCL10 (gene 3627); test: BSK_KF3CT_IP10: BioMAP Diversity Plus: KF3CT Assay for Interferon-gamma inducible Protein 10 (IP10) Biomarker Activity (AID 2283068); conditions: primary human keratinocytes with fibroblasts; actives raise or lower the signal
Outline: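 KF3CT co-culture (keratinocytes + foreskin fibroblasts), 24 h compound, IP-10 by ELISA; bidirectional fit vs DMSO baseline.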

[9] = BSK_KF3CT_SRB: Viability Assessment in the BioMAP Diversity Plus: KF3CT Assay (AID 2283069); conditions: primary human keratinocytes with fibroblasts;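 also: total protein by sulforhodamine B staining as a cytotoxicity measure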
Outline: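 SRB read-out at 560 nm (0.1% stain, TCA-fixed cells) gauges overt cytotoxicity in a human skin keratinocyte–fibroblast co-culture 24 h post-dosing. Signal change was fitted bidirectionally relative to DMSO control.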

[10] = read-out: Interleukin-1 alpha (IL1a), IL1A (gene 3552); test: BSK_KF3CT_IL1a: BioMAP Diversity Plus: KF3CT Assay for Interleukin-1 alpha (IL1a) Biomarker Activity (AID 2283070); conditions: primary human keratinocytes with fibroblasts; actives raise or lower the signal
Outline: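 Primary skin co-culture (keratinocytes, foreskin fibroblasts), 24 h exposure; ELISA for IL-1a; bidirectional curve fit vs DMSO.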

[11] = read-out: TIMP metallopeptidase inhibitor 2 (TIMP2), TIMP2 (gene 7077); test: BSK_KF3CT_TIMP2: BioMAP Diversity Plus: KF3CT Assay for TIMP metallopeptidase inhibitor 2 (TIMP2) Biomarker Activity (AID 2283071); conditions: primary human keratinocytes with fibroblasts; actives raise or lower the signal
Outline: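 ELISA readout of TIMP-2 in keratinocyte plus foreskin fibroblast co-cultures (human skin primary cells), 24 h post-dose. Gain or loss of signal fitted relative to DMSO.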

[12] = read-out: Transforming growth factor beta 1 (TGFb1), TGFB1 (gene 7040); test: BSK_KF3CT_TGFb1: BioMAP Diversity Plus: KF3CT Assay for Transforming growth factor beta 1 (TGFb1) Biomarker Activity (AID 2283072); conditions: primary human keratinocytes with fibroblasts; actives raise or lower the signal
Outline: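 Read-out: ELISA for TGF-b1 in keratinocyte/foreskin fibroblast human skin co-culture, 24 h after dosing; bidirectional curve fit vs DMSO baseline; gain or loss of signal scored.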

[13] = read-out: C-C motif chemokine 2 (Homo sapiens) (UniProt P13500); test: BSK_KF3CT_MCP1: BioMAP Diversity Plus: KF3CT Assay for Monocyte Chemoattractant Protein 1 (MCP1/CCL2) Biomarker Activity (AID 2283073); conditions: primary human keratinocytes with fibroblasts; actives raise or lower the signal
Outline: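 Human keratinocyte–foreskin fibroblast co-culture; MCP-1 measured by ELISA 24 h after dosing. Bidirectional fit vs DMSO; cytotoxicity tracked by SRB total protein in parallel cultures.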

[14] = read-out: Matrix Metallopeptidase 9 (MMP9), MMP9 (gene 4318); test: BSK_KF3CT_MMP9: BioMAP Diversity Plus: KF3CT Assay for Matrix Metallopeptidase 9 (MMP9) Biomarker Activity (AID 2283074); conditions: primary human keratinocytes with fibroblasts; actives raise or lower the signal;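 as to AC50: MMP9 protein level quantified by ELISA in the co-culture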
Outline: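 ELISA read-out of MMP-9 at 24 h post-dosing in a co-culture of human skin keratinocytes and foreskin fibroblasts. Gain or loss of signal was fitted in both directions against DMSO.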

[15] = read-out: urokinase plasminogen activator (uPA), PLAU (gene 5328); test: BSK_KF3CT_uPA: BioMAP Diversity Plus: KF3CT Assay for urokinase plasminogen activator (uPA) Biomarker Activity (AID 2283075); conditions: primary human keratinocytes with fibroblasts; actives raise or lower the signal
Outline: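 Skin co-culture (keratinocytes + foreskin fibroblasts), human primary; 24 h post-dose; uPA by ELISA; gain/loss fit vs DMSO baseline.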

CD40, CD40 (gene 958) = test: BSK_LPS_CD40: BioMAP Diversity Plus: LPS Assay for CD40 Biomarker Activity (AID 2283076); conditions: primary human HUVEC with PBMC; actives raise or lower the signal
Outline: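 HUVEC plus PBMC co-culture stimulated with LPS; CD40 quantified by ELISA 24 h after compound dosing. Fitting was bidirectional relative to DMSO. SRB staining of parallel cultures flagged overt cytotoxicity.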

[16] = BSK_LPS_SRB: Viability Assessment in the BioMAP Diversity Plus: LPS Assay (AID 2283079); conditions: primary human HUVEC with PBMC;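 also: total protein by sulforhodamine B absorbance as a cytotoxicity measure; measured one day after compound addition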
Outline: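 Co-culture of human umbilical vein endothelial cells and PBMC, read 24 h after dosing. Total protein by 0.1% SRB staining after 10% TCA fixation, absorbance at 560 nm; bidirectional fit against DMSO.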

[17] = read-out: Interleukin-8 (IL8), CXCL8 (gene 3576); test: BSK_LPS_IL8: BioMAP Diversity Plus: LPS Assay for Interleukin-8 (IL8) Biomarker Activity (AID 2283078); conditions: primary human HUVEC with PBMC; actives raise or lower the signal
Outline: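 Human umbilical vein endothelial cells co-cultured with PBMC, LPS-stimulated, exposed to compound for 24 h. IL-8 quantified by ELISA; fitted in both directions against DMSO, with SRB total-protein staining of parallel cultures for cytotoxicity.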

CC(=O)OC(C)(C)C1CC=C(C)CC1 (configuration not stated)
outcome [1]: inactive
AC50 [2]: 36.7 µM (active)
outcome [3]: inactive
outcome [4]: inactive
outcome [5]: inactive
AC50 [6]: 23.6 µM (active)
outcome [7]: inactive
outcome [8]: inactive
outcome [9]: inactive
outcome [10]: inactive
AC50 [11]: 33.8 µM (active)
outcome [12]: inactive
outcome [13]: inactive
outcome [14]: inactive
AC50 [15]: 32.4 µM (active)
outcome (CD40, CD40 (gene 958)): inactive
outcome [16]: inactive

CC(C)(CO)CO
outcome [1]: inactive
AC50 [2]: 4.62 µM (active)
outcome [2]: inactive
outcome [3]: inactive
outcome [4]: inactive
outcome [5]: inactive
outcome [6]: inactive
outcome [7]: inactive
outcome [8]: inactive
outcome [9]: inactive
outcome [10]: inactive
outcome [11]: inactive
outcome [13]: inactive
outcome [14]: inactive
outcome [15]: inactive
outcome (CD40, CD40 (gene 958)): inactive
outcome [16]: inactive

c1ccc(OCCOc2ccccc2)cc1
outcome [1]: inactive
AC50 [2]: 0.15 µM (active)
outcome [2]: inactive
outcome [3]: inactive
outcome [4]: inactive
outcome [5]: inactive
outcome [6]: inactive
outcome [7]: inactive
outcome [8]: inactive
outcome [9]: inactive
AC50 [10]: 2.45 µM (active)
outcome [10]: inactive
outcome [11]: inactive
outcome [13]: inactive
outcome [14]: inactive
outcome [15]: inactive
outcome (CD40, CD40 (gene 958)): inactive
outcome [16]: inactive

CCCCCCCCCCCCS
AC50 [1]: 9.73 µM (active)
AC50 [2]: 11.7 µM (active)
AC50 [3]: 8.95 µM (active)
AC50 [4]: 10.2 µM (active)
AC50 [5]: 7.26 µM (active)
AC50 [6]: 10.8 µM (active)
outcome [7]: inactive
outcome [8]: inactive
AC50 [9]: 32.9 µM (active)
AC50 [10]: 20 µM (active)
AC50 [11]: 20 µM (active)
AC50 [12]: 29.3 µM (active)
outcome [13]: inactive
AC50 [14]: 14.2 µM (active)
AC50 [15]: 20 µM (active)
AC50 (CD40, CD40 (gene 958)): 20 µM (active)
outcome [17]: inactive
AC50 [16]: 20 µM (active)

CCCCOCCOCCO
outcome [1]: inactive
outcome [2]: inactive
outcome [3]: inactive
outcome [4]: inactive
outcome [5]: inactive
outcome [6]: inactive
outcome [7]: inactive
outcome [8]: inactive
outcome [9]: inactive
outcome [10]: inactive
outcome [11]: inactive
outcome [12]: inactive
outcome [13]: inactive
outcome [14]: inactive
outcome [15]: inactive
outcome (CD40, CD40 (gene 958)): inactive
outcome [16]: inactive
